Here are results for 12 molecules from PubChem BioAssay (NCI).

Each structure is given as a SMILES string. This is part of a sample that, as a whole, favours compounds with a hit. Of some 83,000 tested, about 20% had one in any assay.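 Each cell line was grown in a 96-well plate and treated with one concentration of compound for 48 hours. Values below 10 were considered active.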 Unmarked numbers belong to inactive results. Activity calls are given as the source filed them.

Some test systems named below: SK-MEL-2 melanoma; EKVX NSCLC; SN12C renal; UO-31 renal; TK-10 renal; ACHN renal; A498 renal; CCRF-CEM leukemia; MOLT-4 leukemia; RPMI-8226 leukemia; OVCAR-8 ovarian; OVCAR-5 ovarian; OVCAR-4 ovarian; SK-OV-3 ovarian; IGROV1 ovarian; OVCAR-3 ovarian; HS 578T breast; NCI/ADR-RES ovarian; SR leukemia; CAKI-1 renal.
What all share (experiment): NCI-60 one-dose screen, 48 h (100 = growth as untreated, 0 = no growth, -100 = all killed)
What all share (conditions): 10 µM unless noted

In the case of `O=C1CC(=NCC(=O)n2c(-c3ccccc3)nc3ccccc32)NN1`, the growth is 98.7% with SK-MEL-2 melanoma; 77.5% with EKVX NSCLC; 99% in the assay on SN12C renal; 69.3% in the assay with UO-31 renal; 155% in the assay with TK-10 renal; 93.3% with ACHN renal. Besides, the growth in the assay with A498 renal is 56.1%; in the assay on CCRF-CEM leukemia, 107%; in the assay on MOLT-4 leukemia it was 103%; in the assay on RPMI-8226 leukemia, 104%; with OVCAR-8 ovarian, 102%; in the assay with OVCAR-5 ovarian, 99.9%. In addition, the growth in the assay on OVCAR-4 ovarian was 97.5%; in the assay with SK-OV-3 ovarian it was 84.8%; with IGROV1 ovarian, 77.2%; with OVCAR-3 ovarian it was 103%; with HS 578T breast it was 103%; in the assay with NCI/ADR-RES ovarian it was 99.5%.
Turning to `Clc1ccc2c(NCCCNc3nc(-n4ccnc4)nc4ccccc34)ccnc2c1`, the growth with SK-MEL-2 melanoma is 103%; in the assay with EKVX NSCLC, 70.3%; in the assay with SN12C renal, 84.4%; in the assay on UO-31 renal, 78.8%; in the assay on TK-10 renal it was 102%; in the assay on ACHN renal, 97.7%. The growth with A498 renal was 78.2%; in the assay on CCRF-CEM leukemia it was 75.2%; with MOLT-4 leukemia it was 68%; in the assay on SR leukemia, 58.4%; in the assay on RPMI-8226 leukemia it was 69.3%; in the assay with OVCAR-8 ovarian, 86.2%. Moreover, the growth is 96.3% in the assay with OVCAR-5 ovarian; 94.5% in the assay with SK-OV-3 ovarian; 79.1% with IGROV1 ovarian; 90.2% in the assay on OVCAR-3 ovarian; 84.6% with HS 578T breast; 101% with NCI/ADR-RES ovarian.
In the case of `NC(N)=N/N=C(/c1ccccc1)c1ccc(F)cc1`, the growth is -15.1% (active) with SK-MEL-2 melanoma; 35.1% in the assay with EKVX NSCLC; 17.2% in the assay with SN12C renal; -8.69% (active) with UO-31 renal; 50.5% with TK-10 renal; 29.3% in the assay with ACHN renal. Besides, the growth is -16.6% (active) in the assay with A498 renal; -14.3% (active) with CCRF-CEM leukemia; -10.1% (active) with MOLT-4 leukemia; -19.4% (active) in the assay with SR leukemia; -65.7% (active) in the assay on OVCAR-8 ovarian; 4.37% (active) in the assay on OVCAR-5 ovarian. In addition, the growth was 27.9% in the assay on OVCAR-4 ovarian; 17.6% with SK-OV-3 ovarian; -48.8% (active) in the assay with OVCAR-3 ovarian; -13.4% (active) with HS 578T breast; -37.3% (active) with NCI/ADR-RES ovarian.
Regarding `COc1nc2c(c(=O)n1C)CN(Cc1ccccc1)C=N2`, the growth with SK-MEL-2 melanoma is 106%; in the assay on EKVX NSCLC it was 111%; in the assay with SN12C renal, 116%; in the assay on UO-31 renal it was 77.3%; with ACHN renal it was 106%; in the assay on CAKI-1 renal it was 98.1%. Besides, the growth in the assay on A498 renal is 131%; with CCRF-CEM leukemia it was 103%; with MOLT-4 leukemia, 105%; in the assay with SR leukemia, 98.7%; in the assay on RPMI-8226 leukemia it was 86.6%; in the assay on OVCAR-8 ovarian, 96.7%. Moreover, the growth with OVCAR-5 ovarian was 105%; in the assay on OVCAR-4 ovarian, 116%; in the assay on SK-OV-3 ovarian it was 87.3%; in the assay with IGROV1 ovarian, 93.7%; with OVCAR-3 ovarian, 105%; in the assay on HS 578T breast, 113%. Further, the growth in the assay on NCI/ADR-RES ovarian was 113%.
Take `CC1=C(O)C(=O)C(C(C#N)(C#N)C(C#N)C#N)C1` (stereo not drawn): the growth in the assay with SK-MEL-2 melanoma is 83.9%; in the assay on EKVX NSCLC, 95.3%; in the assay on SN12C renal it was 100%; in the assay with UO-31 renal it was 94.3%; in the assay on TK-10 renal it was 105%; with ACHN renal it was 106%. For the same molecule, the growth was 97.1% in the assay with A498 renal; 112% with CCRF-CEM leukemia; 100% in the assay with MOLT-4 leukemia; 99.3% in the assay with SR leukemia; 106% in the assay with RPMI-8226 leukemia; 101% with OVCAR-8 ovarian. Besides, the growth in the assay with OVCAR-5 ovarian is 109%; with IGROV1 ovarian, 102%; with OVCAR-3 ovarian, 94.8%; with HS 578T breast, 98.9%; in the assay with NCI/ADR-RES ovarian, 97.7%.
Take `Cc1cc(N2CCCC2)nc(NC2CCCC(Nc3ccnc4cc(Cl)ccc34)C2)n1` (stereo not drawn): the growth in the assay with SK-MEL-2 melanoma was -87.5% (active); with EKVX NSCLC, 11.1%; with SN12C renal, -49.4% (active); with UO-31 renal it was -93.3% (active); in the assay on TK-10 renal, -74.5% (active); with ACHN renal, -98% (active). Moreover, the growth was -18.4% (active) in the assay on A498 renal; -22.2% (active) with CCRF-CEM leukemia; -56.6% (active) with SR leukemia; -55.6% (active) in the assay on RPMI-8226 leukemia; -69.8% (active) in the assay with OVCAR-8 ovarian; -14.8% (active) in the assay with OVCAR-5 ovarian. The growth in the assay on OVCAR-4 ovarian is 17.1%; in the assay with SK-OV-3 ovarian, -29% (active); in the assay on IGROV1 ovarian, -27.5% (active); with OVCAR-3 ovarian, -53.2% (active); in the assay with HS 578T breast, -41.6% (active); with NCI/ADR-RES ovarian, -10.1% (active).
In the case of `C=C(C)C(=O)Nc1ccc(NC(C)C)cc1`, the growth in the assay on SK-MEL-2 melanoma was 53.5%; in the assay on EKVX NSCLC, 115%; in the assay with SN12C renal, 121%; with UO-31 renal it was 100%; in the assay on TK-10 renal it was 138%; with ACHN renal, 125%. In addition, the growth in the assay with A498 renal was 101%; in the assay on MOLT-4 leukemia it was 128%; in the assay with SR leukemia, 96.6%; with OVCAR-8 ovarian it was 93.5%; in the assay on OVCAR-5 ovarian, 117%; with OVCAR-4 ovarian it was 111%. Also, the growth with SK-OV-3 ovarian is 109%; with IGROV1 ovarian, 120%; in the assay with OVCAR-3 ovarian, 121%; in the assay on HS 578T breast, 141%; with NCI/ADR-RES ovarian it was 112%.
`Cn1c(O)c(N=NC(=O)c2cc(-c3ccccc3)on2)c2ccccc21`: the growth is 95.3% in the assay on SK-MEL-2 melanoma; 88.5% in the assay on EKVX NSCLC; 100% with SN12C renal; 88% with UO-31 renal; 125% with TK-10 renal; 100% in the assay on ACHN renal. The growth with A498 renal was 85.8%; in the assay with CCRF-CEM leukemia, 108%; with MOLT-4 leukemia it was 105%; in the assay with RPMI-8226 leukemia, 115%; with OVCAR-8 ovarian, 104%; in the assay on OVCAR-5 ovarian it was 102%. For the same molecule, the growth is 95.7% in the assay on OVCAR-4 ovarian; 108% with SK-OV-3 ovarian; 102% with IGROV1 ovarian; 115% in the assay on OVCAR-3 ovarian; 96.2% in the assay with HS 578T breast; 94.9% in the assay on NCI/ADR-RES ovarian.
As to `CC(=O)OCCC/C(=C/c1cc2ccccc2c2ccccc12)[N+](=O)[O-]`, the growth is -80.8% (active) with SK-MEL-2 melanoma; -31.7% (active) with EKVX NSCLC; -88.9% (active) with SN12C renal; -97% (active) with UO-31 renal; -72.2% (active) with TK-10 renal; -91.7% (active) in the assay on ACHN renal. In addition, the growth was -80.1% (active) in the assay with A498 renal; -36.1% (active) with CCRF-CEM leukemia; -28.7% (active) in the assay on MOLT-4 leukemia; -45.8% (active) in the assay on SR leukemia; -100% (active) with OVCAR-8 ovarian; -95.1% (active) in the assay on OVCAR-5 ovarian. In addition, the growth was 0.455% (active) in the assay on OVCAR-4 ovarian; 44.7% in the assay on SK-OV-3 ovarian; -99.1% (active) in the assay on OVCAR-3 ovarian; -46.2% (active) in the assay on HS 578T breast; -29.4% (active) in the assay with NCI/ADR-RES ovarian.
Take `O=C1NC(=Nc2ccc(O)cc2)S/C1=C\c1cccc(Cl)c1`: the growth in the assay on SK-MEL-2 melanoma was 109%; in the assay with EKVX NSCLC it was 84.2%; with SN12C renal it was 82%; with UO-31 renal, 42.5%; in the assay on ACHN renal it was 84.5%; in the assay on CAKI-1 renal, 70%. The growth in the assay on A498 renal is 50.1%; in the assay with CCRF-CEM leukemia, 27.1%; in the assay on MOLT-4 leukemia, 45.4%; in the assay on SR leukemia, 23.1%; with RPMI-8226 leukemia it was 2.99% (active); in the assay with OVCAR-8 ovarian, 84.3%. Further, the growth in the assay with OVCAR-5 ovarian was 110%; in the assay with OVCAR-4 ovarian it was 90.3%; with SK-OV-3 ovarian it was 77.1%; in the assay with IGROV1 ovarian, 65.7%; in the assay with OVCAR-3 ovarian, 30.1%; in the assay on HS 578T breast, 63.1%. In addition, in the assay on NCI/ADR-RES ovarian, the growth was 83.8%.
For the molecule `O=C(CN1CCCCC1)Nc1ccc2oc(=O)ccc2c1`, the growth with SK-MEL-2 melanoma is 96.8%; in the assay with EKVX NSCLC, 101%; with SN12C renal, 101%; with UO-31 renal, 79.1%; in the assay with TK-10 renal it was 108%; in the assay on ACHN renal, 111%. The growth in the assay on A498 renal is 106%; in the assay with CCRF-CEM leukemia, 86%; in the assay on MOLT-4 leukemia, 83.1%; in the assay on SR leukemia, 84.4%; with RPMI-8226 leukemia, 90.7%; in the assay on OVCAR-8 ovarian, 97.8%. Besides, the growth in the assay on OVCAR-4 ovarian was 120%; with SK-OV-3 ovarian it was 109%; in the assay on IGROV1 ovarian, 102%; with OVCAR-3 ovarian, 111%; in the assay on HS 578T breast, 97%; in the assay on NCI/ADR-RES ovarian, 107%.
For `Cc1ccc2c(C(C[N+](=O)[O-])c3ccccc3F)c(-c3ccccc3)[nH]c2c1` (stereo not drawn), the growth in the assay with SK-MEL-2 melanoma is 15.4%; in the assay on EKVX NSCLC, 56.3%; with SN12C renal, 54.5%; with UO-31 renal, 47.5%; in the assay on TK-10 renal, 70.6%; in the assay on ACHN renal, 48.5%. In addition, the growth was 32.5% in the assay on A498 renal; 28.6% with CCRF-CEM leukemia; 25.9% in the assay with MOLT-4 leukemia; 25.8% with SR leukemia; 51.5% in the assay on RPMI-8226 leukemia; 56.5% with OVCAR-8 ovarian. Moreover, the growth with OVCAR-4 ovarian is 65.7%; in the assay on SK-OV-3 ovarian, 31.5%; in the assay on OVCAR-3 ovarian, 13.2%; in the assay with HS 578T breast, 33.8%; with NCI/ADR-RES ovarian, 23.9%.
